Shown are actives, neighbours in structure and some others; about 0.67% of the full set was active somewhere.
Vc quorum ag: inducers of Vibrio cholerae quorum light production without autoinducers, primary screen, BH1578 luxS cqsA deficient, single point; V. cholerae BH1578 lux reporter, luminescence, 6 h; activation, % at 18.7 µM; actives 0.16% (n = 350,000); AID 588436, 2011; in the data active means activation mostly above about 9.7%, no sharp cut-off
TcdB GH inh: TcdB glycohydrolase inhibitors, primary screen, biochemical, single point, plate reader. inhibition, % at 9.99 µM. actives 0.24% (n = 350,000). TcdB glycohydrolase enzymatic assay. Toxin B (Clostridioides difficile), P18177; in the data active means inhibition above about 10%
Target sequence (P18177 whole entry, looked up): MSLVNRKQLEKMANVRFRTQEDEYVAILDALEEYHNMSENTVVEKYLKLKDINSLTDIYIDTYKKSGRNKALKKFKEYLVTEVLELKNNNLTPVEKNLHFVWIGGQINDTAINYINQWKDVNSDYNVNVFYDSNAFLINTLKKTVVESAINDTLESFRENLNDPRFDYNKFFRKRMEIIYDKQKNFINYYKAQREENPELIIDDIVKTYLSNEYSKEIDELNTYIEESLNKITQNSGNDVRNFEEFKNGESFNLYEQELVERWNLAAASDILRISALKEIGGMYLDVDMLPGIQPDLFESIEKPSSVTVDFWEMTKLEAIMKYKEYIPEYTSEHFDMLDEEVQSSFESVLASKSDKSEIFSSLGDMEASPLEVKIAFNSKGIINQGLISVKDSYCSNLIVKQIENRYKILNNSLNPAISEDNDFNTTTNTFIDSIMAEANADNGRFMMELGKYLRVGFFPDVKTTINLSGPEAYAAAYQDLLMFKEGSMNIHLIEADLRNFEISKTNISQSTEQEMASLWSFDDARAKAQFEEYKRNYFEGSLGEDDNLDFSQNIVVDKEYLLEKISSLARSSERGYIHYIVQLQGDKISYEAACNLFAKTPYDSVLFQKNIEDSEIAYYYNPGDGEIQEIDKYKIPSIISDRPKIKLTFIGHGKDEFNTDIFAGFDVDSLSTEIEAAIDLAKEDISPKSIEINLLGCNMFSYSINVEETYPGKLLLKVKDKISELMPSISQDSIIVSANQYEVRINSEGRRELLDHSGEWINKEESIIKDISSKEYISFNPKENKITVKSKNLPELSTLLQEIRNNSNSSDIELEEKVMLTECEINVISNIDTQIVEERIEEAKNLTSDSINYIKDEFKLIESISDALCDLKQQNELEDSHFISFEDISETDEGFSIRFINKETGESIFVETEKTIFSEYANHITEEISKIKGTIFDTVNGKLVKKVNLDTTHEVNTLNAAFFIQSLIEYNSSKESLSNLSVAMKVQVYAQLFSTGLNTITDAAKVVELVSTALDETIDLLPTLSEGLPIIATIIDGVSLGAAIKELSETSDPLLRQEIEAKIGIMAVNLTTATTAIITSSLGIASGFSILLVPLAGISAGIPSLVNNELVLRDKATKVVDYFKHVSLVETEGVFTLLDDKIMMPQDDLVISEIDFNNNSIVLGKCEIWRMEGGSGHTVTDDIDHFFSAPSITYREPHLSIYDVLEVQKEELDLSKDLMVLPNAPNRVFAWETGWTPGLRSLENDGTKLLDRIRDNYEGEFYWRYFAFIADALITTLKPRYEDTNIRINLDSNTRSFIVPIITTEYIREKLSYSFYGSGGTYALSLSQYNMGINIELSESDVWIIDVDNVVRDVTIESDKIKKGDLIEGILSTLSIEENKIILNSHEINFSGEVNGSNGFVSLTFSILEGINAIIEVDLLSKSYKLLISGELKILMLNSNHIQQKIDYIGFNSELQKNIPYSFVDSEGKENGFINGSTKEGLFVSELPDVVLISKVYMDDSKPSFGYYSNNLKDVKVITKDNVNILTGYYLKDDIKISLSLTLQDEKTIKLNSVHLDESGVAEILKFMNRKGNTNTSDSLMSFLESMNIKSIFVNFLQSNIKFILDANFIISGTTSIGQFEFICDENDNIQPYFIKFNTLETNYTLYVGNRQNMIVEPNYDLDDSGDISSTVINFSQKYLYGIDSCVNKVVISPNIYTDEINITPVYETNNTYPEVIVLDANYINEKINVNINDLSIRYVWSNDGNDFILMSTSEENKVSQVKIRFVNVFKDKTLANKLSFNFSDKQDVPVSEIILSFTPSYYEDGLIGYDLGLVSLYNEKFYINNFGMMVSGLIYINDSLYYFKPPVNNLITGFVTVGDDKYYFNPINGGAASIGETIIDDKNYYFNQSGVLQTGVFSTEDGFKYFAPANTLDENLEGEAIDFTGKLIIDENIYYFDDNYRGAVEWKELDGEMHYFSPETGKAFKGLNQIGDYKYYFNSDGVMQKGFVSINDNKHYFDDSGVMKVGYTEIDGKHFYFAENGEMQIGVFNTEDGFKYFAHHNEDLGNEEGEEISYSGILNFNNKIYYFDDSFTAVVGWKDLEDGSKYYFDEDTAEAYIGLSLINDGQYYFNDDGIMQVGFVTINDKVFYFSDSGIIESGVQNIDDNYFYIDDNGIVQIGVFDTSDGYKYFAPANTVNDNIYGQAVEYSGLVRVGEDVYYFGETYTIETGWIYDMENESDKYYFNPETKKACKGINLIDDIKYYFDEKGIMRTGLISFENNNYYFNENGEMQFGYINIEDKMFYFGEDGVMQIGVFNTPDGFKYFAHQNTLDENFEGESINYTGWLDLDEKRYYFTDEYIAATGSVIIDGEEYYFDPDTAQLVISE
Sa RN4220 lethal: growth inhibition of S. aureus RN4220, primary screen, OD600; 16 h; inhibition, % (concentration not given with the values); actives 0.33% (n = 330,000); in the data active means inhibition above about 85%
Sa ugtP lethal: growth inhibition of ugtP-null S. aureus, primary screen, RN4220 ugtP deletion, OD600; 16 h; growth inhibition, % (no concentration beside the values); actives 0.54% (n = 330,000); in the data active means growth inhibition above about 68%
Large screens that a line does not name were inactive.

CCOC(=O)c1c(C)[nH]c(C)c1C(=O)COC(=O)/C=C/c1ccco1	TcdB GH inh 10
O=[N+]([O-])c1ccc(N=Nc2ccc(O)cc2O)cc1	Sa RN4220 lethal 98.6, Sa ugtP lethal 98.0 (no result: TcdB GH inh)
Cn1c(=O)[nH]c(=O)c2c1[nH]c(=S)n2Cc1ccc(Cl)cc1	TcdB GH inh 13.8
Cc1cc(O)c(CN2CCN(S(=O)(=O)c3cccs3)CC2)cc1C(C)C	none
Cc1ccc(S(=O)(=O)Oc2cccc(/C=N/n3cnnc3)c2)cc1	TcdB GH inh 11 (no result: Sa RN4220 lethal, Sa ugtP lethal)
COc1cc(/C=N/NC(=O)Cn2nnc3ccccc32)ccc1O	TcdB GH inh 12 (no result: Sa RN4220 lethal, Sa ugtP lethal)
Nc1nonc1-n1nnc(C(=O)NN=Cc2ccoc2)c1-c1ccccc1	none (no result: Vc quorum ag, TcdB GH inh)
COc1ccccc1-c1nnc(NC(=O)c2ccc(S(=O)(=O)N(C)Cc3ccccc3)cc2)o1	Sa RN4220 lethal 109.9, Sa ugtP lethal 99.0 (no result: Vc quorum ag, TcdB GH inh)
CC1=NNC(=O)C1CC(=O)NN=Cc1ccncc1 (stereo not given)	none (no result: Vc quorum ag, TcdB GH inh)
COC(=O)C(C)NC(=O)Nc1ccc(OC)cc1OC (stereo not given)	none (no result: Vc quorum ag, TcdB GH inh)
FC(F)(F)c1ccccc1C=NN1CCN(Cc2ccccc2)CC1	Sa ugtP lethal 93 (no result: Vc quorum ag, TcdB GH inh)
FC(F)(F)c1cnc(NNC(=S)Nc2ccc(Cl)cc2)c(Cl)c1	Sa RN4220 lethal 92.4 (no result: TcdB GH inh)
Cc1cccc(OCc2n(CC(=O)OC3CC(C)CCC3C(C)C)c3ccccc3[n+]2C)c1 (stereo not given)	none (no result: TcdB GH inh, Sa RN4220 lethal, Sa ugtP lethal)
O=C(O)CCN1C(=O)/C(=C/c2ccc(-c3nc4ccccc4s3)o2)SC1=S	Sa RN4220 lethal 99 (no result: TcdB GH inh)
O=C(O)CCCN1C(=O)/C(=C\c2ccc(-c3nc4ccccc4s3)o2)SC1=S	Sa ugtP lethal 100
O=CN(c1ccccc1)c1ccc2ccccc2c1	TcdB GH inh 13
CCOC(=O)C1C2COc3ccc(OC)cc3C2N2C(=O)CN(Cc3ccc(OC)cc3)C(=O)[C@@]12C (stereo not given in full)	none (no result: Vc quorum ag, TcdB GH inh)
COc1ccccc1-c1c(-c2ccc(OCC(=O)NN)cc2O)n[nH]c1C(F)(F)F	none
Cc1ccc(N/N=C2\CS(=O)(=O)N(C)c3ccsc32)cc1	none (no result: Sa RN4220 lethal, Sa ugtP lethal)
CCOC(=O)C1(Cc2cccc(OC)c2)CCN(CC=Cc2ccc(OC)cc2)CC1	none (no result: Vc quorum ag, TcdB GH inh)
O=C1C(=Cc2ccco2)Oc2c1ccc(O)c2CN1CCCCC1	none (no result: Vc quorum ag, TcdB GH inh)
CC(C)Sc1nnc(NC(=O)c2ccco2)s1	TcdB GH inh 22
CCCCn1c(=O)c(C(=O)Nc2ncccc2C)c(O)c2ccccc21	Sa ugtP lethal 100.2
CC(=O)Nc1ccc(-c2ccc(NC(C)=O)c(O)c2)cc1O	none
CC1CCC(C(C)C)C(OC(=O)Cn2c(-c3ccccc3)[n+](C)c3ccccc32)C1 (stereo not given)	Sa RN4220 lethal 99, Sa ugtP lethal 100
C=CCNC(=S)NNc1nc2c(c(=O)[nH]1)C1(CCCCC1)Cc1ccccc1-2	Sa ugtP lethal 85.4
C#CCNC(=O)C1=CC(c2cn(C(C)=O)c3ccccc23)CC(OCCCCO)O1 (stereo not given)	none (no result: Vc quorum ag, TcdB GH inh)
O=C(Nc1nnc(C2=COCCO2)o1)c1cccc(C(F)(F)F)c1	Sa RN4220 lethal 95.0
Cc1ccc(NC(=S)NC(CO)C(O)c2ccc([N+](=O)[O-])cc2)cc1 (stereo not given)	none
COc1cc(/C=N/NC(=O)CSc2ccccn2)ccc1O	TcdB GH inh 11 (no result: Sa RN4220 lethal, Sa ugtP lethal)
Cc1cccc(NC(=S)N=Nc2c(O)[nH]c3ccccc23)c1	Sa RN4220 lethal 99, Sa ugtP lethal 95 (no result: TcdB GH inh)
Cc1c(CCOC(=O)C23CC4CC(CC(C)(C4)C2)C3)sc[n+]1Cc1ccccc1	Sa ugtP lethal 100 (no result: TcdB GH inh)
CC(C)COC(=O)CNc1n[nH]c(=S)[nH]c1=O	Vc quorum ag active
CC(=NN=C(N)SC1CC(=O)N(c2cccc(Cl)c2)C1=O)c1cccs1 (stereo not given)	none (no result: Vc quorum ag, TcdB GH inh)
O=C(N/N=C/c1cc([N+](=O)[O-])ccc1O)C12CC3CC(CC(C3)C1)C2	none (no result: Sa RN4220 lethal, Sa ugtP lethal)
CCOC(=O)c1ccc(N2C(=O)C(c3ccccc3)C2c2ccccc2)cc1 (stereo not given)	none (no result: Vc quorum ag, TcdB GH inh)
CCOc1cc(C=NNC(=O)CCCC(=O)NC2CCCCC2)ccc1O	none (no result: Vc quorum ag, TcdB GH inh)
O=C(Nc1nnc(C2CC2)o1)c1ccc(S(=O)(=O)N2CCCCC2)cc1	none
Cc1oc(-c2ccccc2)nc1CN1C(=O)CN=C(c2ccccc2)c2ccccc21	none (no result: Sa RN4220 lethal, Sa ugtP lethal)
O=C(Cn1nc(CNc2ccc(Cl)cc2)[n+]2c1CCCCC2)c1ccc(Br)cc1	Sa RN4220 lethal 89, Sa ugtP lethal 98 (no result: TcdB GH inh)
CC(C)(C)N1C(=O)C2C(c3ccc(Br)cc3)N3C(=O)N(c4cccc(Br)c4)C(=O)[C@@]3(Cc3ccccc3)C2C1=O (stereo not given in full)	none (no result: Vc quorum ag, TcdB GH inh)
COc1ccccc1NC(=O)c1cc2cc(Br)ccc2cc1O	Sa RN4220 lethal 99.5, Sa ugtP lethal 100.0
Cc1cc(=O)[nH]c(NN=Cc2ccc(Cl)cc2Cl)n1	none (no result: Vc quorum ag, TcdB GH inh)
O=P1(Oc2ccccc2)OCCCS1 (stereo not given)	TcdB GH inh 14
CC(=NNC(=O)Cn1nc(C)cc1C)c1ccc([N+](=O)[O-])cc1	none (no result: Vc quorum ag, TcdB GH inh)
C=C1CC2C3CCc4cc(OC)ccc4C3CC[C@]12C (stereo not given in full)	Sa ugtP lethal 89 (no result: Vc quorum ag, TcdB GH inh)
COc1cc(/C=N/NC(=O)C2(O)c3ccccc3-c3ccccc32)ccc1O	TcdB GH inh 10 (no result: Sa RN4220 lethal, Sa ugtP lethal)
Cc1ccccc1-n1c(SCC(=O)NC(N)=O)nc2sc(-c3ccccc3)cc2c1=O	Sa RN4220 lethal 96, Sa ugtP lethal 99
CCC1=C(OC(=O)N(CC)CC)N2C(=O)OC(=NCCc3c[nH]c4ccccc34)[C@]2(Cc2ccccc2)C2C1=CCC1C(=O)N(c3ccccc3)C(=O)C12 (stereo not given in full)	none (no result: Vc quorum ag, TcdB GH inh)
Cc1ccc(Nc2n[nH]c(=S)s2)cc1	none (no result: Sa RN4220 lethal, Sa ugtP lethal)
C(=NNc1nc(N2CCCC2)nc(N2CCCC2)n1)c1ccccc1OCc1ccccc1	none (no result: Vc quorum ag, TcdB GH inh)
COC(=O)C=CC(=O)NCc1ccco1	none (no result: Vc quorum ag, TcdB GH inh)
O=[N+]([O-])c1ccccc1C=NNc1nccs1	none (no result: Vc quorum ag, TcdB GH inh)
CN(C)c1ccc(-c2c(-c3ccc4c(c3)OCO4)noc2-c2ccsc2)cn1	none (no result: TcdB GH inh)
COc1ccc(C(=O)c2c(C(F)(F)F)oc3c2C(=O)c2ccccc2C3=O)cc1	Sa RN4220 lethal 94.4 (no result: TcdB GH inh)
CC(C)CC(NC(=O)c1[nH]cnc1C(=O)Nc1ccc(CNC(=O)OC(C)(C)C)cc1)C(=O)OCc1ccccc1 (stereo not given)	none (no result: Vc quorum ag, TcdB GH inh)
COC(=O)c1ccc(C=Cc2c(-c3ccc(OC)cc3)sc3ccccc23)cc1	none (no result: Vc quorum ag, TcdB GH inh)
O=C(C1=CC(c2coc3ccccc3c2=O)CC(OCCCCO)O1)N1CCN(Cc2ccccc2)CC1 (stereo not given)	none (no result: Vc quorum ag, TcdB GH inh)
Cc1ccc(NN=C2CS(=O)(=O)N(C)c3ccsc32)cc1	Sa RN4220 lethal 98.8 (no result: Vc quorum ag, TcdB GH inh)
O=C1NC(=S)/C(=C\c2ccc(-c3ccccc3Cl)o2)S1	Sa RN4220 lethal 97, Sa ugtP lethal 95 (no result: TcdB GH inh)
CCCCOC(=O)C[N+](C)(C)CCOC1CC2CCC1(C)C2(C)C (stereo not given)	Sa ugtP lethal 88.8
Cn1c(-c2ccccc2)c(C(=O)CCl)c2ccccc21	none
CS(=O)(=O)N1CCc2cc(C(=O)Nc3ccc(O)cc3)ccc21	TcdB GH inh 25
CC(=O)C1=C(c2ccc(Br)cc2)C(=O)c2ccccc2C1=O	Sa RN4220 lethal 97.2, Sa ugtP lethal 96.7 (no result: TcdB GH inh)
Clc1ccc(CSC(Cn2ccnc2)c2ccc(Cl)cc2Cl)cc1 (stereo not given)	Sa RN4220 lethal 97
C#CCOc1c(Br)cc(C=NO)cc1OCC	none (no result: Vc quorum ag, TcdB GH inh)
COc1ccc(C(=O)Nc2ccc3c(c2)C(=O)N(C)[C@H]2CC[C@@H](CC(=O)NCC4CC4)O[C@H]2CO3)cc1	none (no result: Vc quorum ag, Sa RN4220 lethal, Sa ugtP lethal)

Screening data: PubChem, several laboratories
